From PubChem BioAssay (Tox21)
Where “and” joins values, the source holds several entries; their conditions need not be identical. Equal values may be shown once. Inconclusive results are not listed. Entries that show only a call come without a potency. The source holds several records for some structures; these can differ, active in one and inactive in another. Calls of active or inactive are those of the source. Unless noted, calls follow the shape of the dose curve; as a rule, active = well fitted curve in the direction sought with a large enough effect in the repeat runs; inconclusive = weak or mixed curves; inactive = no such curve, though single readings can be large; an effect the other way counts as inactive or inconclusive.

What was measured:
[1] = target: Thyrotropin receptor (Homo sapiens) (UniProt P16473); experiment: qHTS assay to identify small molecule antagonists of the thyroid stimulating hormone receptor (TSHR) signaling pathway (AID 1259385; calls by dose curve; also: nearly all actives have a fitted effect of over 20% in size)
How it was run: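 TSHR-HEK293 cells were plated and held 18 h at 37C/5% CO2, then given compound plus Ro20-1724 and stimulated with TSH at 1.5 ng/mL final. After 30 min at room temperature, cAMP was detected with cAMP-d2/anti-cAMP-cryptate (1 h) by fluorescence.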

[2] = qHTS assay to identify small molecule agonists of the estrogen receptor alpha (ER-alpha) signaling pathway in the presence of an antagonist - cell viability counter screen (AID 1259386);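 also: cells exposed to compounds for 22 h at 37 °C before the viability read; nearly all actives have a fitted effect of over 30% in size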; also: potency is read from the fitted curve at half-maximal effect; as to activity change, negative = cytotoxicity: series mostly up to about 92 µM
How it was run: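 The test measures whether compounds kill ER-alpha reporter cells (VM7Luc4E2) under antagonist co-treatment (ICI-182,780, 10.0nM). Fluorescence from CellTiter-Fluor is read after a 22hr exposure.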

[3] = target: Progesterone receptor (Homo sapiens) (UniProt P06401); experiment: qHTS assay to identify small molecule agonists of the progesterone receptor (PR) signaling pathway (AID 1346784; calls by dose curve; also: nearly all actives have a fitted effect of over 30% in size)
How it was run: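 Seed PR-UAS-bla HEK 293T cells (2% charcoal-stripped FBS), incubate 6 hr at 37C; add compounds in DMSO, 16 hr at 37C; add LiveBLAzer B/G substrate, 2 hr RT; read fluorescence intensity.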

[4] = qHTS assay to identify small molecule agonists of the progesterone receptor (PR) signaling pathway - cell viability counter screen (AID 1346799; calls by dose curve; also: nearly all actives have a fitted effect of over 45% in size)
How it was run: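 Using the same plates as the PR reporter screen, HEK293T PR-UAS-bla cells received compounds for 16 hr at 37C and were then lysed with CellTiter-Glo; luminescence was read 30 min later at room temperature.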

[5] = qHTS assay to identify small molecule antagonists of the TGF-beta/Smad signaling pathway - cell viability counter screen (AID 1346824); also: nearly all actives have a fitted effect of over 50% in size
How it was run: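 SBE-bla HEK 293T cells were plated overnight at 37 C, then given compounds in DMSO plus TGF-beta1 (added as 0.25 ng/mL solution) for 5 hr. After the bla read, CellTiter-Glo was added to the same wells and luminescence read after 30 min at room temperature.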

[6] = qHTS assay to identify small molecule agonists of the TGF-beta/Smad signaling pathway - cell viability counter screen (AID 1346829); also: top concentration of the series differs between compounds; nearly all actives have a fitted effect of over 45% in size
How it was run: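 Cytotoxicity counter screen: CellTiter-Glo luminescence (30 min, room temperature) measured in the SBE-bla HEK 293T reporter wells after 5 hr compound treatment at 37 C and the 2 hr substrate step.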

[7] = qHTS assay to identify small molecule agonists of the TGF-beta/Smad signaling pathway (AID 1346859; active = well fitted activation curve with a large enough effect in the signal ratio in the repeat runs, not every such curve was filed as active; the % refers to the signal ratio; also: series mostly up to about 77 µM)
How it was run: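 Beta-lactamase reporter activity downstream of Smad binding elements was measured in stably transfected HEK 293T cells; compounds were incubated for 5 hr, substrate for 2 hr at room temperature.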

[8] = target: Thyrotropin-releasing hormone receptor (Homo sapiens) (UniProt P34981); experiment: qHTS assay to identify small molecule antagonists of the thyrotropin-releasing hormone receptor (TRHR) signaling pathway (AID 1346877; active = well fitted inhibition curve with a large enough effect in the repeat runs, not every such curve was filed as active; also: series mostly up to about 51 µM)
How it was run: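 Overnight-plated (18 h, 37 °C) HEK293 cells expressing TRHR were dye-loaded 2 h, treated with compound, then stimulated with TRH at 1 nM final. Fluorescence intensity was captured every second for 3 min.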

[9] = target: Thyrotropin-releasing hormone receptor (Homo sapiens) (UniProt P34981); experiment: qHTS assay to identify small molecule agonists of the thyrotropin-releasing hormone receptor (TRHR) signaling pathway (AID 1346891; calls by dose curve; also: potency is read from the fitted curve at half-maximal effect;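 as to activation: HEK293 cells expressing TRHR with calcium dye readout; series mostly up to about 58 µM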)
How it was run: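 Overnight-plated (18 h, 37 °C, 5% CO2) TRHR-Hek293 cells; 2 h calcium dye at 37 °C; compound in DMSO; 3-min kinetic fluorescence read.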

[10] = Caspase-3/7 induction in CHO-K1 cells by small molecules, qHTS cell viability counter screen (AID 1346979); also: nearly all actives have a fitted effect of over 35% in size; also: potency is read from the fitted curve at half-maximal effect
How it was run: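 Multiplexed with Caspase-Glo 3/7 in CHO-K1 cells, this counter screen added CellTiter-Fluor after 16hr of compound exposure and recorded fluorescence 1hr later.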

[11] = Caspase-3/7 induction in CHO-K1 cells by small molecules, qHTS assay (AID 1346980); also: nearly all actives have a fitted effect of over 15% in size
How it was run: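 Wild-type cells were seeded at 1,500 per well and settled 5 hr at 37 C, 5% CO2, then exposed to DMSO-dissolved compounds for 17 hr. Caspase-Glo 3/7 reagent was added, and luminescence was read after 30min at room temperature.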

[12] = Caspase-3/7 induction in HepG2 cells by small molecules, qHTS cell viability counter screen (AID 1346981); also: nearly all actives have a fitted effect of over 30% in size; also: potency is read from the fitted curve at half-maximal effect; as to activity change, negative = cytotoxicity: series mostly up to about 92 µM
How it was run: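 Treatment of HepG2 cells with DMSO-delivered compounds ran 16 hr at 37 C following a 5-hr pre-incubation of 2,000 cells/well. CellTiter-Fluor fluorescence, read after 1 hr, served as the viability measure in a qHTS format.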

[13] = target: Nuclear receptor subfamily 1 group I member 2 (Rattus norvegicus) (UniProt Q9R1A7); experiment: Rat pregnane X receptor (rPXR) activation by small molecules, qHTS assay (AID 1346983); details: rPXR luciferase reporter cells, One-Glo luminescence, 24 h; max activation: stronger effect = higher value; also: nearly all actives have a fitted effect of over 20% in size
How it was run: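 Cell-based rPXR luciferase reporter assay, 2,000 cells per well, rested 5hr at 37 C before compound addition in DMSO, then 24 hr at 37 C. One-Glo reagent was added and luminescence read after 30 min at room temperature.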

[14] = Human pregnane X receptor (PXR) small molecule agonists, qHTS cell viability counter screen (AID 1346977); also: nearly all actives have a fitted effect of over 50% in size; also: potency is read from the fitted curve at half-maximal effect
How it was run: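 After a 5hr pre-incubation, PXR-Luc HepG2 cells received compounds plus positive control in DMSO and were kept 24hr at 37C. Cell viability was quantified by fluorescence from CellTiter-Fluor added for the final hour.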

[15] = target: Nuclear receptor subfamily 1 group I member 2 (Homo sapiens) (UniProt O75469); experiment: Human pregnane X receptor (PXR) small molecule agonists, qHTS assay (AID 1346982); also: nearly all actives have a fitted effect of over 35% in size; also: potency is read from the fitted curve at half-maximal effect
How it was run: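 Stable HepG2 line reporting PXR-mediated CYP3A4 expression via luciferase. Treatment: 24 hr with compounds in DMSO at 37 C. Detection: ONE-Glo luminescence.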

[16] = target: Progesterone receptor (Homo sapiens) (UniProt P06401); experiment: qHTS assay to identify small molecule antagonists of the progesterone receptor (PR) signaling pathway (AID 1346795; active = well fitted inhibition curve with a large enough effect in the signal ratio in the repeat runs, not every such curve was filed as active; the % refers to the signal ratio)
How it was run: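 Screening used a GripTite HEK293T line with PR-responsive UAS-beta-lactamase. Cells were challenged with compound in the presence of 1 nM R5020 final for 16 hr at 37C; B/G FRET substrate, 2 hr room temperature, fluorescence.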

[17] = qHTS assay to identify small molecule antagonists of the progesterone receptor (PR) signaling pathway - cell viability counter screen (AID 1346798); also: nearly all actives have a fitted effect of over 50% in size; also: potency is read from the fitted curve at half-maximal effect; as to activity change, negative = cytotoxicity: series mostly up to about 92 µM
How it was run: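 Measures cytotoxicity in parallel with the PR antagonist reporter read: HEK293T PR-UAS-bla cells get compound and R5020 for 16 hr, and remaining viable cells are quantified by CellTiter-Glo luminescence.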

[18] = Caspase-3/7 induction in HepG2 cells by small molecules, qHTS assay (AID 1346978); also: nearly all actives have a fitted effect of over 15% in size; also: potency is read from the fitted curve at half-maximal effect
How it was run: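 Wild-type HepG2 cells (2,000/well) were settled 5 h at 37 C, 5% CO2, then exposed to compounds in DMSO for 17 h. Caspase-3/7 activity was read by luminescence 30 min after adding Caspase-Glo 3/7 reagent at room temperature.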

[19] = target: Nuclear receptor subfamily 1 group I member 2 (Homo sapiens) (UniProt O75469); experiment: CYP3A4 induction through human pregnane X receptor (PXR) by small molecules, qHTS assay (AID 1346984); also: nearly all actives have a fitted effect of over 40% in size
How it was run: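 After 24 h at 37C with compound, DPX-2 cells (HepG2, co-transfected PXR response element and CYP3A4 promoter-luciferase) got 3uM final P450-Glo Luciferin-IPA for 3 h; One-Glo luminescence followed.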

[20] = target: Nuclear receptor subfamily 1 group I member 2 (Homo sapiens) (UniProt O75469); experiment: Human pregnane X receptor (PXR) activation by small molecules, qHTS assay (AID 1346985); also: nearly all actives have a fitted effect of over 40% in size
How it was run: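 DPX-2 cells (HepG2 co-transfected with a PXR response element and a CYP3A4-promoter luciferase construct) were seeded at 2,000 per well, rested 5 hr at 37C, then exposed to DMSO-dissolved compounds for 24 hr. Activation was read as luciferase luminescence.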

Chain of Thyrotropin receptor (Homo sapiens) (P16473 whole entry, looked up): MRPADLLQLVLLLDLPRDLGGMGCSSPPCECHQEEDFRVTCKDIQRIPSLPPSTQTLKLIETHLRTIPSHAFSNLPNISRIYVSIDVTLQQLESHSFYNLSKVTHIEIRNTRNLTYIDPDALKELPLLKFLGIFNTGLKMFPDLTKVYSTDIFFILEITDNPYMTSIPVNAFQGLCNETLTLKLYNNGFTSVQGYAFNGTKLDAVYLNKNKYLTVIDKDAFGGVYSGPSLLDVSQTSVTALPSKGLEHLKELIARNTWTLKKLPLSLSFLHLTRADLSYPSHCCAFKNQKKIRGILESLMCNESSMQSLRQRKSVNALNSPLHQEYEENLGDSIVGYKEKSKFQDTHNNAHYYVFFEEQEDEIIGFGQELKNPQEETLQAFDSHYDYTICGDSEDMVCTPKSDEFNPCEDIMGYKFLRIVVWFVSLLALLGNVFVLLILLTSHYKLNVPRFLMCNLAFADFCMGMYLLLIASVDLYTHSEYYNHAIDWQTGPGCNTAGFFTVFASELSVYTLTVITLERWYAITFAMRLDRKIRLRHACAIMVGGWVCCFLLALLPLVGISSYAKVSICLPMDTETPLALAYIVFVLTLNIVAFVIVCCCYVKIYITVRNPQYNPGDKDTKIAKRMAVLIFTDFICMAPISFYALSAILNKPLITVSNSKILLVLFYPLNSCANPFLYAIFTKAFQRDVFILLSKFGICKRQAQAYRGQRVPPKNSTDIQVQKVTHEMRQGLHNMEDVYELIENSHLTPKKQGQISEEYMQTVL
Chain of Thyrotropin-releasing hormone receptor (Homo sapiens) (P34981 whole entry, looked up): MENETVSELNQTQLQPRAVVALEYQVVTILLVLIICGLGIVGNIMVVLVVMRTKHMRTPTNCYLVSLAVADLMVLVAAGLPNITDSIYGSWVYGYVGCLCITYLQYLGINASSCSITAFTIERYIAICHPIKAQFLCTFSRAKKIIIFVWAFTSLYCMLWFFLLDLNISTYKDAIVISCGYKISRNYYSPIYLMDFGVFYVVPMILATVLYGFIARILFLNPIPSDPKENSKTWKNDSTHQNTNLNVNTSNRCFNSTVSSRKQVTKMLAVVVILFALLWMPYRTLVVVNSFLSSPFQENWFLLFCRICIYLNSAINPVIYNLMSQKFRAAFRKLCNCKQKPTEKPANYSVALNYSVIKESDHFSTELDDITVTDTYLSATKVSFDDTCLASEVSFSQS
Chain of Nuclear receptor subfamily 1 group I member 2 (Homo sapiens) (O75469 whole entry, looked up): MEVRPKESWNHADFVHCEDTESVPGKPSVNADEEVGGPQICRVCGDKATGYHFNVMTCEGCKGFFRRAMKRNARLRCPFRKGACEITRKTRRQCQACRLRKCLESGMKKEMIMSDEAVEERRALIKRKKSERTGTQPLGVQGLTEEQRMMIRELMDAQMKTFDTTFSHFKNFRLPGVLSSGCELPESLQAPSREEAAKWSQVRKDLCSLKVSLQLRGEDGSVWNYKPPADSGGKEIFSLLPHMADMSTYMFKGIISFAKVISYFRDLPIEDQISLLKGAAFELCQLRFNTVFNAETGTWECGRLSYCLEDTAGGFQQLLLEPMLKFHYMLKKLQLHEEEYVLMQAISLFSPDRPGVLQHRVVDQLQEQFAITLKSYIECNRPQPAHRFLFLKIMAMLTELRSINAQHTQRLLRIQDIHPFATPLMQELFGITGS
Chain of Nuclear receptor subfamily 1 group I member 2 (Rattus norvegicus) (Q9R1A7 whole entry, looked up): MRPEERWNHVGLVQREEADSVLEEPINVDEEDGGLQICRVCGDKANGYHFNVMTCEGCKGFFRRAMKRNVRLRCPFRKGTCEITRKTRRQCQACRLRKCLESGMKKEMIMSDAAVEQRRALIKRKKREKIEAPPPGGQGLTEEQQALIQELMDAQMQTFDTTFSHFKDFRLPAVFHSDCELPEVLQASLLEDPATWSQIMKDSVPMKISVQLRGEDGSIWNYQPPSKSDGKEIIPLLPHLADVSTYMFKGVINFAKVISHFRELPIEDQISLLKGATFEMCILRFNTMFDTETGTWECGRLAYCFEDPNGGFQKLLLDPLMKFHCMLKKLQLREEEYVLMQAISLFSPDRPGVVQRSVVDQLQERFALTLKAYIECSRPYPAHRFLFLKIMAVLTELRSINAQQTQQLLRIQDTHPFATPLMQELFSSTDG
Chain of Progesterone receptor (Homo sapiens) (P06401 whole entry, looked up): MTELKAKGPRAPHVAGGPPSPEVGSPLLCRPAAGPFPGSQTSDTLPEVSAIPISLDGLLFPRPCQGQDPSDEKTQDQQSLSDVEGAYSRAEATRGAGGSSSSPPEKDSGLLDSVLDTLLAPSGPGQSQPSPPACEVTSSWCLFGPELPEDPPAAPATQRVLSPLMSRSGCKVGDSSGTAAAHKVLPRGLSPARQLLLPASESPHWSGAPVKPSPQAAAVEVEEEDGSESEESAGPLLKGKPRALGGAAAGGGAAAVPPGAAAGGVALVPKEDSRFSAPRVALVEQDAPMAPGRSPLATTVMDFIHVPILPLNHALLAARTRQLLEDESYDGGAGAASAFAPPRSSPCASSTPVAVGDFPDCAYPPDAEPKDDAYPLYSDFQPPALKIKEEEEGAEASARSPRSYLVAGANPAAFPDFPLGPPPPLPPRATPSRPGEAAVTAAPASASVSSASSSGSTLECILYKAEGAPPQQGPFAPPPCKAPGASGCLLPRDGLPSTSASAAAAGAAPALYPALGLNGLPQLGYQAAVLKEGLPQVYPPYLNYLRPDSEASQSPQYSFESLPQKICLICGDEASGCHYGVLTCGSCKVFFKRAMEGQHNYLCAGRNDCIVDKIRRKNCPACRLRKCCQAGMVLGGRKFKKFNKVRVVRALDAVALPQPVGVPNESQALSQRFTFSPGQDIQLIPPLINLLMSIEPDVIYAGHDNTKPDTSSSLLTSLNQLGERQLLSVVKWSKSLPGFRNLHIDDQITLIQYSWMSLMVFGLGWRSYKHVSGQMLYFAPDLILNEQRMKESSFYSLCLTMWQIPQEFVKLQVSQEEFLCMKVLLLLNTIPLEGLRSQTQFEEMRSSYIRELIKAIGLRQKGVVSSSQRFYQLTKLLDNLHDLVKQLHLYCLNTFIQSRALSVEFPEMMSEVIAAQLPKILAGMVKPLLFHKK

CS(=O)(=O)Nc1ccc([N+](=O)[O-])cc1Oc1ccccc1
outcome [1]: inactive
Potency [2]: 48.6 µM (active) and 26.6 µM (active)
Potency [3]: inactive
Potency [4]: inactive
Potency [5]: inactive
Potency [6]: inactive
outcome [7]: inactive
outcome [8]: inactive
Potency [9]: inactive
Potency [10]: 54.5 µM (active)
Potency [11]: inactive
Potency [12]: 54.5 µM (active) and 29.8 µM (active)
max activation [13]: -5.28% (inactive)

OCC1CCCO1 (stereo unspecified)
Potency [2]: inactive
Potency [3]: inactive
Potency [4]: inactive
Potency [5]: inactive
Potency [6]: inactive
outcome [7]: inactive
outcome [8]: inactive
Potency [14]: inactive
Potency [10]: inactive
Potency [11]: inactive
Potency [12]: inactive
Potency [15]: inactive

O=C(c1cc(O)c(O)c(O)c1)c1ccc(O)c(O)c1O
Potency [2]: 34.3 µM (active) and 30.6 µM (active)
Potency [3]: inactive
Potency [16]: inactive
Potency [17]: inactive
Potency [4]: inactive
Potency [5]: inactive
Potency [6]: inactive
outcome [7]: inactive
outcome [8]: inactive
Potency [14]: 39.8 µM (active) and 61.1 µM (active)
Potency [10]: 48.4 µM (active) and 54.5 µM (active) and 29.8 µM (active)
Potency [11]: inactive
Potency [12]: 54.3 µM (active) and 30.6 µM (active)
Potency [15]: inactive

C/C=C(C)/C=C/C=C(C)C
Potency [2]: inactive
Potency [3]: inactive
Potency [16]: inactive
Potency [4]: inactive
Potency [5]: inactive
Potency [6]: inactive
outcome [7]: inactive
Potency [14]: inactive
Potency [11]: inactive
Potency [12]: inactive
Potency [15]: 60.4 µM (active) and 27.3 µM (active)

O=Nc1ccc(O)cc1
outcome [1]: inactive
Potency [2]: 47.4 µM (active) and inactive
Potency [17]: inactive
Potency [4]: inactive
Potency [5]: inactive
Potency [6]: inactive
outcome [7]: inactive
outcome [8]: inactive
Potency [9]: inactive
Potency [14]: inactive
Potency [18]: inactive
Potency [10]: 47.4 µM (active) and inactive
Potency [11]: inactive
Potency [12]: inactive
Potency [15]: inactive

Clc1cc(Cl)c(Cl)cc1Cl
Potency [2]: inactive
Potency [3]: inactive
Potency [16]: inactive
Potency [4]: inactive
Potency [5]: inactive
Potency [6]: inactive
outcome [7]: inactive
Potency [14]: inactive
Potency [18]: inactive
Potency [10]: inactive
Potency [11]: inactive
Potency [12]: inactive
Potency [15]: inactive

COCC(=O)O
outcome [1]: inactive
Potency [2]: inactive
Potency [3]: inactive
Potency [4]: inactive
Potency [5]: inactive
Potency [6]: inactive
outcome [7]: inactive
Potency [14]: inactive
Potency [10]: inactive
Potency [11]: inactive
Potency [12]: inactive
Potency [15]: inactive

CCC(=O)O
Potency [2]: inactive
activity change, negative = cytotoxicity [4]: -3.72% [at 19 µM] (inactive)
Potency [5]: inactive
Potency [6]: inactive
outcome [7]: inactive
Potency [14]: inactive
Potency [18]: inactive
Potency [10]: inactive
Potency [11]: inactive
Potency [12]: inactive
Potency [15]: inactive

C=C1CC[C@H](O)CC1=C/C=C1\CCC[C@]2(C)[C@@H]([C@H](C)/C=C/[C@H](C)C(C)C)CC[C@@H]12
outcome [1]: inactive
Potency [3]: inactive
Potency [17]: inactive
Potency [4]: inactive
Potency [5]: inactive
Potency [6]: inactive
outcome [7]: inactive
Potency [14]: inactive
Potency [10]: 54 µM (active) and 48.6 µM (active)
Potency [15]: 34.1 µM (active) and 30.6 µM (active)
max activation [13]: -1.33% (inactive)
outcome [19]: inactive
outcome [20]: inactive

CN(C)c1ccc(C(=N)c2ccc(N(C)C)cc2)cc1
outcome [1]: inactive
Potency [2]: 30.3 µM (active) and 20.9 µM (active)
Potency [3]: inactive
Potency [5]: inactive
Potency [6]: inactive
outcome [7]: inactive
outcome [8]: inactive
Potency [14]: 17.8 µM (active) and 23.4 µM (active)
Potency [18]: 2.4 µM (active) and inactive
Potency [10]: 30.3 µM (active) and 18.6 µM (active)
Potency [11]: inactive
Potency [12]: 42.7 µM (active) and 46.7 µM (active)
Potency [15]: 2.14 µM (active) and 14.8 µM (active)

NCCc1ccc(O)c(O)c1
Potency [2]: 27.4 µM (active) and inactive
Potency [3]: inactive
Potency [16]: inactive
Potency [4]: inactive
Potency [5]: inactive
Potency [6]: inactive
outcome [7]: inactive
outcome [8]: inactive
Potency [9]: inactive
Potency [14]: 30.7 µM (active)
Potency [18]: inactive
Potency [10]: 61.3 µM (active) and inactive
Potency [11]: inactive
Potency [12]: 68.8 µM (active) and inactive
Potency [15]: inactive

OC[C@@H](O)[C@H](O)[C@H](O)[C@@H](O)CO
outcome [1]: inactive
Potency [2]: inactive
Potency [3]: inactive
Potency [4]: inactive
Potency [5]: inactive
Potency [6]: inactive
outcome [7]: inactive
Potency [14]: inactive
Potency [18]: inactive
Potency [10]: inactive
Potency [11]: inactive
Potency [12]: inactive
Potency [15]: inactive
max activation [13]: -0.0445% (inactive) and -4.34% (inactive)
outcome [19]: inactive
outcome [20]: inactive

CC(C)NCC(O)COc1cccc2ccccc12 (stereo unspecified)
Potency [2]: inactive
Potency [3]: inactive
Potency [17]: 30.9 µM (active) and 27.3 µM (active)
Potency [5]: inactive
Potency [6]: inactive
outcome [7]: inactive
outcome [8]: inactive
Potency [9]: inactive and 43.7 µM (active)
Potency [14]: 39.8 µM (active)
Potency [18]: inactive
Potency [10]: inactive
Potency [11]: inactive
Potency [12]: inactive
